Measurements taken from PubChem BioAssay AID434982 (The Scripps Research Institute Molecular Screening Center, 2010).
Among all 15,000 compounds or so, about 60 (0.4%) were called active. The entries come from a sample that favours actives as a whole. Unmarked numbers belong to inactive results. Rule as the data show it: active = activation above about 2.2%; inactive = the rest.

Assay: agonists of NOTCH signaling (AID 434982)
Details: NOTCH signaling luciferase reporter cells, luminescence; at 2.5 µM; active compounds read high

| Structure (SMILES) | activation |
| --- | --- |
| N#CCN1CCN(c2cccc(Cl)c2)CC1 | 0.33% |
| Cc1ccc(Oc2c(C)nc(-c3ccccc3)nc2OC(=O)N(C)C)cc1 | 0.1% |
| CNC(=O)O/N=C(\N)Cc1csc2ccc(Cl)cc12 | 0.88% |
| O=C1/C(=C\c2ccc3c(c2)OCO3)N2CCC1CC2 | 3.83% (active) |
| CN(C)CC1CCCCC1=O (stereo not given) | 0.24% |
